These results are taken from PubChem BioAssay AID1259421 (Broad Institute, 2018).

Values joined by “and” are separate entries in the source; they are usually repeats but may differ in a detail not shown here. Equal values may be shown once. Among all 6,400 compounds or so, about 610 (9.5%) were called active. Cut-off read from the data, not from the text of the source: active = activity change below about -70%; inconclusive = no clear call, values can overlap the other calls; inactive = above that. The list comes from a sample in which actives are over-represented; it also holds similar structures and randomly drawn compounds. Some structures have more than one record in an assay (separate samples or runs), and their calls can disagree.

The nature of this assay: Toxoplasma gondii ME49Luc growth in HeLa cells, luciferase, no IFN-y, primary screen (AID 1259421). Particulars: T. gondii ME49Luc in HeLa, 72 h, stronger effect = lower value, concentration not given here.
As for `Nc1cc(-c2ccncc2)c[nH]c1=O`, the activity change, negative = inhibition is 3.96% (inactive) and 3.4% (inactive). To `O=C(Nc1ccccc1)NC1CC(C(=O)O)Nc2cc(Cl)cc(Cl)c21` (stereo not drawn) belongs 13% (inactive); to `Cc1ccc(C(=O)Nc2ccc(CN3CCN(C)CC3)c(C(F)(F)F)c2)cc1C#Cc1cnc2[nH]ncc2c1`, -89.3% (active); to `Cc1cc(-c2ccc(N=Nc3ccc4c(S(=O)(=O)O)cc(S(=O)(=O)O)c(N)c4c3O)c(C)c2)ccc1N=Nc1ccc2c(S(=O)(=O)O)cc(S(=O)(=O)O)c(N)c2c1O`, -45.6% (inactive).

In the case of `CCC[C@H](Nc1nc(-c2ccc(NC(=O)NCC)c(OC)c2)ncc1C)c1cccnc1`, the activity change, negative = inhibition is -75.6% (active). Turning to `CC(C)NC[C@@H](C(=O)N1CCN(c2ncnc3c2[C@H](C)C[C@@H]3O)CC1)c1ccc(Cl)cc1`, the activity change, negative = inhibition is 9.17% (inactive). `O=C(O)c1ccc(NC2OC(CO)C(O)C(O)C2O)cc1` (stereo not drawn): the activity change, negative = inhibition was 4.39% (inactive).

In the case of `COc1cc(OC)c(/C=C/S(=O)(=O)Cc2ccc(OC)c(NCC(=O)O)c2)c(OC)c1`, the activity change, negative = inhibition is -46.4% (inactive).

In the case of `Cc1cn([C@H]2C[C@H](N=[N+]=[N-])[C@@H](CO)O2)c(=O)[nH]c1=O`, the activity change, negative = inhibition was -81.6% (active). With `Oc1ccccc1-c1nnco1`, the activity change, negative = inhibition is 11.7% (inactive). Regarding `Nc1ncnc2c1c(-c1cccc(OCc3ccccc3)c1)cn2C1CC(CN2CCC2)C1` (stereo not drawn), the activity change, negative = inhibition was -81.2% (active).

Consider `C[C@@H]1CC[C@]2(C(=O)O)CC[C@]3(C)C(=CCC4[C@@]5(C)CC[C@H](O)C(C)(C)C5CC[C@]43C)C2[C@H]1C` (stereo partly drawn), for which the activity change, negative = inhibition is 8.22% (inactive). As for `C=C[C@@]1(C)CC(=O)[C@@]2(O)[C@](C)(O1)[C@@H](OC(C)=O)[C@@H](O)C1C(C)(C)CC[C@H](O)[C@@]12C` (stereo partly drawn), the activity change, negative = inhibition was 6.95% (inactive).

Consider `COc1ccc(CCCn2ncc3c2nc(N)n2nc(-c4ccco4)nc32)cc1`, for which the activity change, negative = inhibition was -11.7% (inactive). In the case of `COc1cc2ncnc(Nc3cccc(O)c3)c2cc1OC`, the activity change, negative = inhibition is 10.5% (inactive). Consider `CC1=C2C(O)C(=O)OC3CC4C(C)(C)C(=O)C=C[C@]4(C)C(CC1)[C@]23C` (stereo partly drawn), for which the activity change, negative = inhibition was 9.55% (inactive). On to `O=[N+]([O-])c1cn2c(n1)OC[C@@H](OCc1ccc(OC(F)(F)F)cc1)C2`, for which the activity change, negative = inhibition was -78.6% (active). To `O=C(Oc1cccc2cccnc12)c1ccccc1` belongs 9.16% (inactive) and -0.158% (inactive). As to `O=C(O)/C=C/c1ccc(-c2ccc(O)c(C34CC5CC(CC(C5)C3)C4)c2)cc1`, the activity change, negative = inhibition was -96.6% (active).

As for `Cc1nc2c(c(=O)[nH]1)CSCC2`, the activity change, negative = inhibition was -9.85% (inactive). The value for `COc1ccc(/C=C/C(=O)c2ccc(O)cc2O)cc1` was 82.9% (inactive); that for `COc1cc(OC)c2c(=O)c(OC)c(-c3ccccc3)oc2c1` was 43.5% (inactive); that for `CC(=O)C1C(=O)[C@@H]2[C@H]3c4c[nH]c5cccc(c45)C[C@H]3C(C)(C)N2C1=O` (stereo partly drawn) was -78.3% (active) and -0.858% (inactive). To `C[C@H]1CC2C([C@@H](O)C[C@@]3(C)C2CC[C@]3(O)C(=O)CO)[C@@]2(C)C=CC(=O)C=C12` (stereo partly drawn) belongs 5.02% (inactive); to `COC(=O)C[C@H]1C(C)(C)[C@@H](O)[C@@H]2CC3=C4CC(O)O[C@@H](c5ccoc5)[C@]4(C)CCC3[C@@]1(C)C2=O` (stereo partly drawn), -4.18% (inactive). To `C#CCC(Cc1cnc2nc(N)nc(N)c2n1)c1ccc(C(=O)N[C@@H](CCC(=O)O)C(=O)O)cc1` (stereo partly drawn) belongs -66.9% (inactive).

For the compound `CCCCCC/C=C/C=C\CCCCCCCC(=O)O`, the activity change, negative = inhibition is 9.04% (inactive). For the compound `O=c1cc(N2CCOCC2)oc2c(-c3ccccc3)cccc12`, the activity change, negative = inhibition was 13.4% (inactive).

On to `Cc1cccc(/C=C/c2ccccc2)n1`, for which the activity change, negative = inhibition was 35.7% (inactive). In the case of `COc1c(CC(=O)c2cc3c(cc2O)OC(C)(C)C(O)C3)ccc2c1C=CC(C)(C)O2` (stereo not drawn), the activity change, negative = inhibition was 16.9% (inactive).

Consider `COc1cc2nccc(Oc3ccc(NC(=O)NC4CC4)c(Cl)c3)c2cc1C(N)=O`, for which the activity change, negative = inhibition is 6.94% (inactive) and -7.61% (inactive). Consider `O=C(c1ccc(OCCN2CCCCC2)cc1)c1c(-c2ccc(O)cc2)sc2cc(O)ccc12`, for which the activity change, negative = inhibition was -9.78% (inactive) and -5.73% (inactive).

Consider `NC(Cc1ccc(O)cc1)C(=O)O` (stereo not drawn), for which the activity change, negative = inhibition was 3.44% (inactive). In the case of `NS(=O)(=O)c1cc2c(cc1Cl)NC(CC1CCCC1)NS2(=O)=O` (stereo not drawn), the activity change, negative = inhibition is 18.7% (inactive). `CC1(C)C2CC[C@]3(C)C(C(=O)C=C4[C@@H]5C[C@@](C)(C(=O)O)CC[C@]5(C)CC[C@]43C)[C@@]2(C)CC[C@@H]1OC(=O)CCC(=O)O` (stereo partly drawn): the activity change, negative = inhibition is 6.36% (inactive). The value for `CC(=O)O[C@@H]1CC[C@@]2(C)C(CC[C@]3(C)C2C(=O)C=C2[C@@H]4[C@@H](C)[C@H](C)CC[C@]4(C)CC[C@]23C)[C@@]1(C)C(=O)O` (stereo partly drawn) was -14.9% (inactive); that for `Cc1[nH]c(=O)c(C#N)cc1-c1ccncc1` was 46.4% (inactive) and 9.05% (inactive); that for `C[C@]12CC[C@@H]3c4ccc(O)cc4C[C@@H](CCCCCCCCCS(=O)CCCC(F)(F)C(F)(F)F)[C@H]3[C@@H]1CC[C@@H]2O` (stereo partly drawn) was -83.4% (active). In the case of `CN(C)N=Nc1ccc(C(=O)O)cc1`, the activity change, negative = inhibition was 17.4% (inactive).

With `CCOC(=O)C(CCc1ccccc1)NC1CCc2ccccc2N(CC(=O)O)C1=O` (stereo not drawn), the activity change, negative = inhibition was 3.98% (inactive). Take `COc1nccc(-c2c(-c3ccc(F)cc3)ncn2C2CCNCC2)n1`: the activity change, negative = inhibition was -64.9% (inactive). Consider `CC(=O)N[C@@H](C=O)[C@@H](O)[C@H](O)[C@H](O)CO`, for which the activity change, negative = inhibition is 11.9% (inactive). Regarding `CCCCCCCCCCCC1C(=O)C(=O)CC(=O)C1=O`, the activity change, negative = inhibition was -89.4% (active) and -2.92% (inactive). Consider `O=S1(=O)N[C@H]2CCCN2c2ccccc21`, for which the activity change, negative = inhibition is 1.4% (inactive).

In the case of `CN1Cc2c(C(=O)OC(C)(C)C)ncn2-c2ccsc2C1=O`, the activity change, negative = inhibition is 4.12% (inactive) and 13% (inactive). Turning to `Cc1ccc(NC(=O)c2cccc(C(C)(C)C#N)c2)cc1Nc1ccc2ncn(C)c(=O)c2c1`, the activity change, negative = inhibition was -3.87% (inactive). As to `COCCCOc1ccnc(CS(=O)c2nc3ccccc3[nH]2)c1C` (stereo not drawn), the activity change, negative = inhibition was 106% (inactive) and 41.3% (inactive). On to `COc1cc(NC(=O)Nc2cccc(CNC(=O)O[C@H]3CCOC3)c2)ccc1-c1cnco1`, for which the activity change, negative = inhibition was -79.3% (active). As to `COc1cccc2c1C(=O)c1c(O)c3c(c(O)c1C2=O)C[C@@](O)(C(=O)CO)C[C@@H]3OC1C[C@H](N)[C@H](O)[C@H](C)O1` (stereo partly drawn), the activity change, negative = inhibition was -87.6% (active). `CN(C)C(=O)NC1CCC(CCN2CCN(c3cccc(Cl)c3Cl)CC2)CC1` (stereo not drawn): the activity change, negative = inhibition was 3.31% (inactive). For `COc1cc(/C=C2\CCCN([C@@H](C)c3ccc(F)cc3)C2=O)ccc1-n1cnc(C)c1`, the activity change, negative = inhibition is -5.26% (inactive). To `CN(C)CCOC(=O)COc1ccc(Cl)cc1` belongs 4.1% (inactive) and 6.57% (inactive). For the compound `N#C/C(=C/c1ccc(O)c(O)c1)C(=O)OCCc1cccs1`, the activity change, negative = inhibition was 11.8% (inactive).

In the case of `OCC1OC(O)C(F)C(O)C1O` (stereo not drawn), the activity change, negative = inhibition was 8.12% (inactive). The value for `NC(CSSCC(N)C(=O)O)C(=O)O` (stereo not drawn) was 13.9% (inactive). Take `CN(C)CCN1C(=O)c2cccc3cc(NC(N)=O)cc(c23)C1=O`: the activity change, negative = inhibition was 5.35% (inactive). With `COc1cc(-c2coc3cc(OCc4ccccc4)c(OC)c(O)c3c2=O)cc(OCc2ccccc2)c1OC`, the activity change, negative = inhibition was -39.8% (inactive). As to `O=C(O)c1cc(=O)c2ccccc2o1`, the activity change, negative = inhibition is 5.57% (inactive) and 14.8% (inactive). `COc1ccc(CCN2CCN(CCCc3ccccc3)CC2)cc1OC`: the activity change, negative = inhibition is -27.2% (inactive). The value for `O=C(CN1C(=O)c2ccccc2S1(=O)=O)Nc1ccc(O)cc1` was 6.78% (inactive). Consider `CNC(=O)c1cccc2cc(Oc3ccnc4cc(OCC5(N)CC5)c(OC)cc34)ccc12`, for which the activity change, negative = inhibition is -25% (inactive). The value for `CCOC(=O)[C@H](CCc1ccccc1)N[C@@H](C)C(=O)N(CC(=O)O)C1Cc2ccccc2C1` was 7.2% (inactive). To `O=C1C(=O)N(Cc2ccc(Cl)c(Cl)c2)c2ccccc21` belongs 25.2% (inactive) and 12.2% (inactive); to `Oc1c(Cl)cc(Cl)c(Cl)c1Cc1c(O)c(Cl)cc(Cl)c1Cl`, -88.2% (active) and -95.3% (active); to `CC1(O)C(O)C(CO)OC1n1ccc(N)nc1=O` (stereo not drawn), 27.1% (inactive). As to `Cc1noc(-c2ccc(-c3ccc(CC(=O)O)cc3)cc2)c1NC(=O)O[C@H](C)c1ccccc1`, the activity change, negative = inhibition was 6.32% (inactive).

Regarding `O=C1CCC[C@@H]2[C@@H]3CCC[N+]4([O-])CCC[C@H](CN12)[C@@H]34` (stereo partly drawn), the activity change, negative = inhibition was -1.57% (inactive). On to `C[C@]12CCC3c4ccc(O)cc4CCC3C1C[C@@H](O)[C@@H]2O` (stereo partly drawn), for which the activity change, negative = inhibition is -4.22% (inactive). The value for `COc1ccccc1OC(=O)CNC(=O)Cc1ccc(C(=O)c2ccc(C)cc2)n1C` was 15.7% (inactive); that for `CCCC[C@@H](CC)COC(=O)C(C#N)=C(c1ccccc1)c1ccccc1` was -53.6% (inactive); that for `c1cnc(SCc2cccnc2)nc1` was 15.1% (inactive). As for `Nc1[nH]c(=O)ncc1F`, the activity change, negative = inhibition was 8.39% (inactive) and -90.4% (active). Regarding `C[C@H]1CC2C([C@@H](O)C[C@@]3(C)C2CC[C@]3(O)C(=O)COC(=O)CCC(=O)O)[C@@]2(C)C=CC(=O)C=C12` (stereo partly drawn), the activity change, negative = inhibition is 5.48% (inactive) and 3.76% (inactive).
